Results from PubChem BioAssay.
A number with no mark means an inactive call. The rule behind the calls is not given here.

The compounds below were run against Pantothenate synthetase (Mycobacterium tuberculosis (strain ATCC 25618 / H37Rv)) (UniProt P9WIL5) (assay: Recombinant Mtb pantothenate synthetase (PanC) inhibitors, coupled enzyme, confirmatory (AID 375;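 note: 0% = full reaction with vehicle and 100% = no enzyme background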)). Conditions: coupled enzyme assay; at 10 µM, hits give high values.
Chain of Pantothenate synthetase (Mycobacterium tuberculosis (strain ATCC 25618 / H37Rv)) (P9WIL5 whole entry, looked up): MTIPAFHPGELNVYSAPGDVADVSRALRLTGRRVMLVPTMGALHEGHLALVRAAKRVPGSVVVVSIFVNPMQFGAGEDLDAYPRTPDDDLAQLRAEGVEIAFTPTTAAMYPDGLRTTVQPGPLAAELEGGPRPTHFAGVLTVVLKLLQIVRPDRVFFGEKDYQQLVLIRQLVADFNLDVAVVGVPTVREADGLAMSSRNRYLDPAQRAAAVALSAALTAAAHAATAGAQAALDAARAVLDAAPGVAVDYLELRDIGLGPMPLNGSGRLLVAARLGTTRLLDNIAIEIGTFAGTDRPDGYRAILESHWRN
With `COCCn1c(SCC(=O)c2ccccc2)nc2c(c1=O)SC(C)C2` (stereo not given) the inhibition was 0%.
With `O=c1cc(COn2nnc3ccc(C(F)(F)F)cc32)nc2sccn12` the inhibition was 0%.
Work on `O=c1c2ccccc2[nH]c(=S)n1CCN1CCC(=C(c2ccc(F)cc2)c2ccc(F)cc2)CC1` yielded an inhibition of 4%.
`O=C(CSc1nc(-c2ccc(F)cc2)cs1)N1CCOCC1` gave an inhibition of 0%.
For `O=C(Cc1ccccc1)Nc1nnc(-c2cccs2)s1`, the inhibition was 0%.
Work on `O=[n+]1c2c(n([O-])c3c1CCCC3)CCCC2` yielded an inhibition of 0%.
`O=C(Cn1nnc(-c2ccc(S(=O)(=O)N3CCCC3)cc2)n1)NCC1CCCO1` (stereo not given) gave an inhibition of 0%.
Work on `CC(C)(S)[C@@H](N)C(=O)O` yielded an inhibition of 4%.
With `O=C(COc1ccc(Cl)cc1)Nc1nc(-c2cccs2)cs1` the inhibition was 1%.
In the case of `O=C(CSc1ncn[nH]1)NC1CC2CCC1C2` (stereo not given), the inhibition is reported as 0%.
For `CCOc1ccc(CSC(CC(=O)O)C(=O)O)cc1` (stereo not given), the inhibition was 6%.
For `Cc1nnc(SCC2=C(C(=O)O)N3C(=O)[C@@H](NC(=O)Cn4cnnn4)[C@H]3SC2)s1`, the inhibition was 0%.
Work on `O=C(CSc1nc2ncccc2[nH]1)Nc1ccc2c(c1)OCCO2` yielded an inhibition of 0%.
In the case of `CC(C)(C)C(=O)NC1CCN(C(=O)N2CCCC2)CC1`, the inhibition is reported as 6%.
With `CCCCOC(=O)c1cccc(NC(=O)CC)c1` the inhibition was 0%.
In the case of `Cc1cc(C)n2nc(SCC(=O)N(C)Cc3ccccc3)nc2n1`, the inhibition is reported as 3%.
Compound `O=C(CSc1nnc(-c2cccnc2)o1)Nc1ccccn1` has an inhibition of 0%.
For `COc1ccc(C(=O)Nc2cccc(C)c2)cc1S(=O)(=O)N1CCOCC1`, the inhibition was 1%.
With `CSc1oc(-c2ccccc2)nc1S(=O)(=O)c1ccc(F)cc1` the inhibition was 0%.
Compound `Cn1c(/C=N/n2cnnc2)nc2ccccc21` has an inhibition of 2%.
Compound `CCN1CCN(C(c2ccc(F)cc2)c2nnnn2Cc2cccs2)CC1` (stereo not given) has an inhibition of 0%.
`Cc1ccccc1NC(=O)CSc1nc(N)c(C#N)c(-c2cccs2)c1C#N` was tested, and the inhibition was 0%.
`Cn1c(Cl)nc2ccccc21` gave an inhibition of 0%.
`O=C(c1ccc(Cl)cc1)N1CCCCC(Sc2nnc(-c3ccc4c(c3)OCO4)o2)C1=O` (stereo not given) showed an inhibition of 3%.
Compound `COc1ccc(C2=Nn3c(nnc3-c3cccnc3)SC2)cc1` has an inhibition of 0%.
Work on `COc1ccc(C2CNC(=O)C2)cc1OC1CCCC1` (stereo not given) yielded an inhibition of 1%.
`CCOC(=O)CSc1nc2cc(C(=O)NCc3ccco3)ccc2c(=O)n1C1CCCCC1` showed an inhibition of 0%.
`CC(=O)Nc1ccc(S(=O)(=O)N(CC(=O)O)Cc2ccccc2)cc1` showed an inhibition of 7%.
`N[C@@H](C(=O)N[C@@H]1C(=O)N2C(C(=O)O)=C(Cl)CS[C@H]12)c1ccccc1` was tested, and the inhibition was 2%.
`CCc1nnc(NC(=O)c2cccc(C(=O)Nc3nnc(CC)s3)n2)s1` was tested, and the inhibition was 0%.
Work on `Cn1c(=O)c2c(ncn2CC(O)CNc2ccc(Cl)cc2)n(C)c1=O` (stereo not given) yielded an inhibition of 0%.
`Cc1cc(NC(=O)Cn2cnc3c2c(=O)n(C)c(=O)n3C)n(-c2ccccc2)n1` was tested, and the inhibition was 0%.
With `O=C(Nc1ccc2c(c1)OCO2)OCc1ccccc1` the inhibition was 0%.
`CCc1nnc(NC(=O)CSc2nnc3scc(-c4ccc(C)cc4)n23)s1` showed an inhibition of 0%.
`O=C(NCC1COc2ccccc2O1)c1ccc(NC(=O)c2ccco2)cc1` (stereo not given) gave an inhibition of 0%.
`COC(=O)C1CCN(C(=O)NC(C)(C)C)CC1` showed an inhibition of 6%.
`CCOC(=O)N1CCC(NC(=O)Cn2cc3c(n2)CCC(C)C3)CC1` (stereo not given) gave an inhibition of 0%.
For `CN(C1CCCCC1)S(=O)(=O)c1ccc(S(=O)(=O)N2CCCC2)cc1`, the inhibition was 0%.
`CN(c1ccccc1C(=O)N1CCN(c2cccc(Cl)c2)CC1)S(C)(=O)=O` gave an inhibition of 0%.
`CC1=C(C(=O)NC2CCCC(C)C2C)C2(CCCCC2)OC1=O` (stereo not given) was tested, and the inhibition was 0%.
